# Article PMC5700166
# Target: GST-Hu-p50 (Homo sapiens, UniProt P19838 7-356)
# Test: protein-binding microarray (PBM); PBM: ~300 nM protein, 6 mM HEPES pH 7.8, 80 mM KCl, 0.5 mM EDTA, 0.5 mM EGTA, 6% glycerol, 35 ng/ul poly-dIdC, 1% milk, 1 h, room temperature; Ap Aiptasia and Nv Nematostella (sea anemones) / Co Capsaspora / Aq Amphimedon (sponge) / Dm Drosophila / Hu human; RHD is the Rel homology domain; high values mean tight binding
# Conditions: dsDNA, one strand shown
# Sequence of GST-Hu-p50 (P19838 7-356): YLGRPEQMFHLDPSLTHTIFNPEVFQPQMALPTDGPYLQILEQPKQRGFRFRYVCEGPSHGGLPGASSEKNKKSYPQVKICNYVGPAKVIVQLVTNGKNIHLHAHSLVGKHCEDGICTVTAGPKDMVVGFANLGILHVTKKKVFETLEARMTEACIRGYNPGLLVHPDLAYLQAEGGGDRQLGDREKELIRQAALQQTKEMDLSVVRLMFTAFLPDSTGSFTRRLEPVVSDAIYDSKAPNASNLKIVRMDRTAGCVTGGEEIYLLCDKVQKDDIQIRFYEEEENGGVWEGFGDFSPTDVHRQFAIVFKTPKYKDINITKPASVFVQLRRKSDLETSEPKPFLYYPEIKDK
row,Sequence,binding signal [z-score]
1,CCGATTAACATCAACCTTTCCCCTGATGTTAATCGGGTCTTGATTCGCTTGACGCTGCTG,4.06
2,CCGATTAACATCACGGCAACCCCTGATGTTAATCGGGTCTTGATTCGCTTGACGCTGCTG,1.19
3,CCGATTAACATCAGGACTATCCCTGATGTTAATCGGGTCTTGATTCGCTTGACGCTGCTG,1.81
